Key:
Experiment in all cases: log2 ratio of Biotin-Ahx-Ub-VS probe labelling (fragment/DMSO); higher = less target engagement (more negative = stronger competition), active = hit call of the paper (q ≤ 0.05, log2 ratio ≤ -1)
Conditions in all cases: compound concentration: 200 uM; treatment time: 3 h
[1] = molecular target: T1, ALG13 (UniProt Q9NP73)
T1 sequence (whole entry): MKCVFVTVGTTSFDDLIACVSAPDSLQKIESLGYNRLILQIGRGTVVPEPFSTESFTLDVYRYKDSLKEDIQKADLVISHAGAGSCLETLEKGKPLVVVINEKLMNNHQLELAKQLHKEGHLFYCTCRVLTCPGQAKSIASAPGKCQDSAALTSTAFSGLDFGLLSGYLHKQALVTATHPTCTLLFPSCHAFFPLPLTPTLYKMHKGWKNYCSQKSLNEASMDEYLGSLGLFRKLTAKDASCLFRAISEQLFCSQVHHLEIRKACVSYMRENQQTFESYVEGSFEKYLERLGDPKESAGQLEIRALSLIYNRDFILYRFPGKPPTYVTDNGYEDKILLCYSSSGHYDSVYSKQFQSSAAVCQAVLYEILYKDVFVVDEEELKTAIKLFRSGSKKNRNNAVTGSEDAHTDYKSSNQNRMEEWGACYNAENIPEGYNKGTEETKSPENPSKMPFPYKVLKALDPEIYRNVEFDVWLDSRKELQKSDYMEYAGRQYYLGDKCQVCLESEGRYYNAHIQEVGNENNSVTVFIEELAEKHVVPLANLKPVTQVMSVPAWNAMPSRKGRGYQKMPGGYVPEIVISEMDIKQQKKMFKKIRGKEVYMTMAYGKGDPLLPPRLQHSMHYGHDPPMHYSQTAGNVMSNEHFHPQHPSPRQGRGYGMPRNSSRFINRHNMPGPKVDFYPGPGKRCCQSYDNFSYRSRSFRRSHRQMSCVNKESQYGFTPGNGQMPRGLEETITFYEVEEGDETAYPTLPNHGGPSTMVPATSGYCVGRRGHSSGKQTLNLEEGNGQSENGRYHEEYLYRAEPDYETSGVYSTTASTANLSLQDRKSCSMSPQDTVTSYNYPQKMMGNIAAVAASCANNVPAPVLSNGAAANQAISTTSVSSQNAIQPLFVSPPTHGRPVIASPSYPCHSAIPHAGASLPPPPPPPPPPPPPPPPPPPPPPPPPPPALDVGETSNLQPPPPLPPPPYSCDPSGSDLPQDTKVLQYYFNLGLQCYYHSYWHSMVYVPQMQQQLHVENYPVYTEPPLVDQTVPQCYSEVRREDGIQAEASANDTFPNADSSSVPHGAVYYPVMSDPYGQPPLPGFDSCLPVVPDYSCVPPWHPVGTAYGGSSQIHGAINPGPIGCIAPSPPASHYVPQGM
Method in brief: (§1)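 Average log2 ratios of fragment over vehicle were obtained by unpaired t-test from global-median-normalised Spectronaut label-free quantities. Proteins with ≥2 unique peptides were included. HEK293T lysate (495 µg per sample) was treated in triplicate with fragment at 200 µM or vehicle for 3 h, then with Biotin-Ahx-Ub-VS at 0.5 µM final for 1 h, and labelled DUBs were NeutrAvidin-enriched and run by diaPASEF LC-MS/MS.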

[2] = molecular target: ATXN3 (UniProt P54252)
Method in brief: as §1

[3] = molecular target: T2, BAP1 (UniProt Q92560)
T2 sequence (whole entry): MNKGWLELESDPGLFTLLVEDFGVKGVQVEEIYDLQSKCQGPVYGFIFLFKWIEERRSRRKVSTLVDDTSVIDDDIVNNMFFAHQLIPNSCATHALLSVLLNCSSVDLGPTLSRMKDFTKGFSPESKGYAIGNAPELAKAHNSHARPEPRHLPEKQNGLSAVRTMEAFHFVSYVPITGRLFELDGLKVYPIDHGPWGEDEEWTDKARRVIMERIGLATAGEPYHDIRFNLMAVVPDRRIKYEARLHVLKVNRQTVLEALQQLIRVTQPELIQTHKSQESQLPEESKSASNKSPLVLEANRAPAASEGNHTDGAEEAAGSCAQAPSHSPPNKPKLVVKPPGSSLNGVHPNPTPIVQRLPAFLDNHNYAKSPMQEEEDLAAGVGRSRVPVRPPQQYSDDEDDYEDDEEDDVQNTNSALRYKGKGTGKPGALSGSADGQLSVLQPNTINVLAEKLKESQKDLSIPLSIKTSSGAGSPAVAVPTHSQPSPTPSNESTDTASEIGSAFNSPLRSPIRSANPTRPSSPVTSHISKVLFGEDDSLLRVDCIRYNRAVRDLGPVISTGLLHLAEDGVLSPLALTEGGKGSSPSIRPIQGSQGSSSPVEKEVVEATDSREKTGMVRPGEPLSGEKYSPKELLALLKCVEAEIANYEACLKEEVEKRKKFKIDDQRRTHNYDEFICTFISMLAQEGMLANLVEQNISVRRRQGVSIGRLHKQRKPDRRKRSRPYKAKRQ
Method in brief: as §1

[4] = molecular target: EIF3F (UniProt O00303)
Method in brief: as §1

[5] = molecular target: EIF3H (UniProt O15372)
Method in brief: as §1

[6] = molecular target: T3, FAM105A (UniProt Q9NUU6)
T3 sequence (whole entry): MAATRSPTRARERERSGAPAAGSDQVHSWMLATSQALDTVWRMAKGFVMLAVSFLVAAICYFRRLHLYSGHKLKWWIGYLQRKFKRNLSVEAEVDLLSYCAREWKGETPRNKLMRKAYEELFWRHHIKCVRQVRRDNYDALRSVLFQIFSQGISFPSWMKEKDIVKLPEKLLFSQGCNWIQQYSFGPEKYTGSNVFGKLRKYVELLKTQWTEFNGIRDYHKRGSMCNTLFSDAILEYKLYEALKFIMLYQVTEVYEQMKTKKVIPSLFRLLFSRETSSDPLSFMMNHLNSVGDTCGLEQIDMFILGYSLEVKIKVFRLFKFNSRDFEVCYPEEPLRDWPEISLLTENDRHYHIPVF
Method in brief: as §1

[7] = molecular target: OTUB1 (UniProt Q96FW1)
Method in brief: as §1

[8] = molecular target: T4, OTUD4 (UniProt Q01804)
T4 sequence (whole entry): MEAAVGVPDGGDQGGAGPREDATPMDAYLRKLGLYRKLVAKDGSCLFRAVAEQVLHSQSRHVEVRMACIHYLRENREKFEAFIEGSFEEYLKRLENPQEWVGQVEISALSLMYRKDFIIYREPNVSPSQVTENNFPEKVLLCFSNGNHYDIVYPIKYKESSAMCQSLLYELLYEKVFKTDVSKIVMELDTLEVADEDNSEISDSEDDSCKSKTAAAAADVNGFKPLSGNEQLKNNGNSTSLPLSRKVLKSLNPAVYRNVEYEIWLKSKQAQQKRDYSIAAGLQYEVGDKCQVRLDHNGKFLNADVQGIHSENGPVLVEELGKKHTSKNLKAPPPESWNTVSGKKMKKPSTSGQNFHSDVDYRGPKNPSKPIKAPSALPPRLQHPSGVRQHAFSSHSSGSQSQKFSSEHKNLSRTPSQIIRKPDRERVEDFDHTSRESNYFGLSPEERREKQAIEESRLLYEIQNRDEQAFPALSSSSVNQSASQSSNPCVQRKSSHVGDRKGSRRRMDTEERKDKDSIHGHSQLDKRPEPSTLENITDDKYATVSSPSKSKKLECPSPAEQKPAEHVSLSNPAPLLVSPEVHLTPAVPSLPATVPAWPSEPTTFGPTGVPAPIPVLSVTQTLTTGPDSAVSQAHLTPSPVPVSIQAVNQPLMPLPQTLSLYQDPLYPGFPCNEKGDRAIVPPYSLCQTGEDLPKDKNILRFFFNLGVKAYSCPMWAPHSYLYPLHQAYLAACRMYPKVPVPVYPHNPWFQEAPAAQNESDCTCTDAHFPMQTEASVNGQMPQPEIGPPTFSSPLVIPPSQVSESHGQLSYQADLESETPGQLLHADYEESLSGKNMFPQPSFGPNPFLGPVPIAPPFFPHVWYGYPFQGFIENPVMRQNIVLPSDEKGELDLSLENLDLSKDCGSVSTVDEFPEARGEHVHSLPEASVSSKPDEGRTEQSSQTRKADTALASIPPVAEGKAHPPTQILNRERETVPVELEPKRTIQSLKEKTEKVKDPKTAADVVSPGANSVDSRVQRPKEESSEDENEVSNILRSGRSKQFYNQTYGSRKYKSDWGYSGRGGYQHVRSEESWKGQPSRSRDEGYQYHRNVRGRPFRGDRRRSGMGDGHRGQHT
Method in brief: as §1

[9] = molecular target: T5, OTUD5 (UniProt Q96G74)
T5 sequence (whole entry): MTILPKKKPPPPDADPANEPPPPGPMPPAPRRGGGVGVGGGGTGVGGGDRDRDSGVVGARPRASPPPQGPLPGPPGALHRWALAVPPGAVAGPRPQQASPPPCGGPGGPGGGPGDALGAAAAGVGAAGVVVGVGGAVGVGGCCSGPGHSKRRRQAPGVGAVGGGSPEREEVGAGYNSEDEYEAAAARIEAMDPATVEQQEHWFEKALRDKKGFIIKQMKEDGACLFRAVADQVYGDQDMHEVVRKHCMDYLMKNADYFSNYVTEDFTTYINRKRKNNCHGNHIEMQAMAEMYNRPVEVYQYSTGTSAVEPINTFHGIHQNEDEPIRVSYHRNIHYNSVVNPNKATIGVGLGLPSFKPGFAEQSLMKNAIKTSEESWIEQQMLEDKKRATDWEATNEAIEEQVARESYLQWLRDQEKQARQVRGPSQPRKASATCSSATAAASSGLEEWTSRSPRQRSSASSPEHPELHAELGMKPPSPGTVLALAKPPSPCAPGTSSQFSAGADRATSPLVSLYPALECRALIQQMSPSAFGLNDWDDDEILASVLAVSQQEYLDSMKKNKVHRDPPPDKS
Method in brief: as §1

Measured: log2 ratio of Biotin-Ahx-Ub-VS probe labelling

Sequence of ATXN3 (P54252 whole entry): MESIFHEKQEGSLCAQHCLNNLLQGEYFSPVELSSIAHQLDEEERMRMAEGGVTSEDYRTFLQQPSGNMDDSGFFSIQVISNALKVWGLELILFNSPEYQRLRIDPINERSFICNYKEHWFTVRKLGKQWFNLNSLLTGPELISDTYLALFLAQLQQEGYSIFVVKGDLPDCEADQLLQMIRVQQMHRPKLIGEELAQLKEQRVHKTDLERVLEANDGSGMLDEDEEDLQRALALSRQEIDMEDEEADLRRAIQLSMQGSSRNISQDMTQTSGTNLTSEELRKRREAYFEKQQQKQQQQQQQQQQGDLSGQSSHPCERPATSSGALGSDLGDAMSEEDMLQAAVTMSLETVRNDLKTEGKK
Sequence of EIF3H (O15372 whole entry): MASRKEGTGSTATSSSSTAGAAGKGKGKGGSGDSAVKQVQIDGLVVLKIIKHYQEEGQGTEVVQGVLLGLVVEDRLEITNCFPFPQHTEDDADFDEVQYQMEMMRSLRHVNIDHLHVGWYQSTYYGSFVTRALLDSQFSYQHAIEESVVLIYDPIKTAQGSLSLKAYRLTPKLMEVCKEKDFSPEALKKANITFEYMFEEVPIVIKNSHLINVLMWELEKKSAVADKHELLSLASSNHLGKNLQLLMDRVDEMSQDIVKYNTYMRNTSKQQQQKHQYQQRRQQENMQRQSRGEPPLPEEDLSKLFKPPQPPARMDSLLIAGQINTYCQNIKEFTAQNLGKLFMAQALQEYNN
Sequence of EIF3F (O00303 whole entry): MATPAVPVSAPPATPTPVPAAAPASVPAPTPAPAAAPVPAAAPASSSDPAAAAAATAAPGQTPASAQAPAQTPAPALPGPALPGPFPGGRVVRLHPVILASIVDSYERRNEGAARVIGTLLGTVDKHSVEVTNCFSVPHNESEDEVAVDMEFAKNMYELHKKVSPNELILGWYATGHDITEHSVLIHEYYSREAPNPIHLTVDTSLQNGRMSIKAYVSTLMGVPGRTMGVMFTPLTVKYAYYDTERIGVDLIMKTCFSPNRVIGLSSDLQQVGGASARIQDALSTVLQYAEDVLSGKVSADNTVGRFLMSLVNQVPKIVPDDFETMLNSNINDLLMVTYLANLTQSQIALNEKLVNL
Sequence of OTUB1 (Q96FW1 whole entry): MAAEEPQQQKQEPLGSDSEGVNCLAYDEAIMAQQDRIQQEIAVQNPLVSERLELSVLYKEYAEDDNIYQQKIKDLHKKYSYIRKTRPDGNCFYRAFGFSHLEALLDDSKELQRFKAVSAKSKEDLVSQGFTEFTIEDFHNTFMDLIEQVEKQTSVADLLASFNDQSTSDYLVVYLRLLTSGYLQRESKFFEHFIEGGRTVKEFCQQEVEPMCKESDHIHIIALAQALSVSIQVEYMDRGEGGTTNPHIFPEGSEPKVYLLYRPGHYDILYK

COc1cccc(CN(C)C(=O)CCl)c1
active: [3] -2.68
inactive: [1] -0.0162 | [2] -0.781 | [4] 0.0528 | [5] -0.0896 | [6] -0.419 | [7] 0.00861 | [8] -0.462 | [9] -0.999

Source: the supplement of paper PMC11732987, “Enantioselective OTUD7B fragment discovery through chemoproteomics screening and high-throughput optimisation” (Communications Chemistry, 2025)
